Screening results from PubChem BioAssay.
A selection: hits, their analogues and other compounds. The true share with any hit is near 4.1%.
DAX1 inh-1: DAX1 (NR0B1) inhibitors, primary screen, cell-based, HEK293, Gal4-DAX1, luciferase luminescence. HEK293 Gal4-DAX1 luciferase reporter. inhibition, % at 6.75 µM. 0.99% of 340,000 active. Nuclear receptor subfamily 0 group B member 1 (Homo sapiens), P51843;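 active = inhibition above the mean over all tested compounds plus 3 SD, cut at about 4.2% in these data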;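 note: 0% = DAX1-transfected cells with DMSO and 100% = empty-vector control cells with DMSO; inhibition shows as a rise in luminescence from relieved DAX1 repression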
Target sequence (P51843 207-470 limits assumed): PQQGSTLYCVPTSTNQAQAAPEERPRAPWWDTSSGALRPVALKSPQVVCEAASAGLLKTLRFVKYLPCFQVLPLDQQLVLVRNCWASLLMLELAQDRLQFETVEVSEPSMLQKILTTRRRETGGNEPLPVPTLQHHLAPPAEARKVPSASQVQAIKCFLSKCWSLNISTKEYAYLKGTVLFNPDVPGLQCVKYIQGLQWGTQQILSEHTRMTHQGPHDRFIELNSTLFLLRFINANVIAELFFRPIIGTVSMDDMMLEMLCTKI
DAX1 inh-2: DAX1 (NR0B1) inhibitors on StAR promoter, primary screen, cell-based, luminescence, SF-1 (NR5A1), full-length DAX-1 | 1.1% of 370,000 active | inhibition, % at 6.8 µM | AID 652010, 2013 | HEK293T StAR-luciferase reporter, SF-1/DAX-1 repression relief;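 active = inhibition above the mean over all tested compounds plus 3 SD, cut at about 3.6% in these data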;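 note: 0% = DAX-1 cells with DMSO and 100% = cells lacking DAX-1 with DMSO; higher inhibition means more luminescence from relief of DAX-1 repression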
hcDAF-12 act: H. contortus DAF-12 nuclear receptor activators, primary screen, cell-based, luminescence, HEK293, lit1-tk-luc reporter; HEK293 hcDAF-12 lit1-tk-luc reporter; 0% DMSO, 100% Δ7-dafachronic acid; activation, % at 6.8 µM; 1.4% of 370,000 active;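 active = activation above the mean of all tested compounds plus 3 SD, cut at about 5.5% in these data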;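 note: 100% = response to 3 µM Δ7-dafachronic acid high control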
ssDAF-12 act: S. stercoralis DAF-12 nuclear receptor activators, primary screen, cell-based, luminescence, HEK293, GRIP1 co-expression, lit1-tk-luc. HEK293 ssDAF-12/GRIP1 lit1-tk-luc reporter; % of 3 µM dafachronic acid response. activation, % at 6.8 µM. 1% of 370,000 active. Nuclear hormone receptor DAF-12 (Strongyloides stercoralis);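 active = activation above the mean over all tested compounds plus 3 SD, cut at about 0.9% in these data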;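 note: 0% = DMSO-only wells and 100% = 3 µM delta7-dafachronic acid wells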
hgDAF-12 ag: H. glycines DAF-12 receptor agonists, primary screen, cell-based, luminescence, HEK293, GAL4 fusion, UAS-luciferase | activation, % at 6.8 µM | 1.8% of 370,000 active | HEK293 GAL4-hgDAF12 UAS-luciferase reporter, agonist luminescence; normalized to butyrate control;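 active = activation above a cutoff set at the mean of all screened compounds plus 3 SD, cut at about 10% in these data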;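 note: 0% = DMSO wells and 100% = sodium butyrate wells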
The depositor's hits bear a star.

What do the screens show for `CCN1CCN(c2ccc(NC(=O)c3ccc4c(c3)OCO4)cc2)CC1`?
DAX1 inh-1: 1.3; DAX1 inh-2: 1.8; hcDAF-12 act: 1.5; ssDAF-12 act: 0.3; hgDAF-12 ag: 12.3*

Results for CC(=O)N1CCN(C(=S)NC(=O)c2ccc(S(=O)(=O)N3CCOCC3)cc2)CC1 ?
DAX1 inh-1: 4.7*; DAX1 inh-2: -0.5; hcDAF-12 act: -4.2; ssDAF-12 act: -1.4; hgDAF-12 ag: 0.5

Results for O=C(Nc1cccc2ccccc12)c1ccccc1 ?
DAX1 inh-1: 2.4; DAX1 inh-2: 2.5; hcDAF-12 act: 5.6*; ssDAF-12 act: -0.3; hgDAF-12 ag: 10.4

Results for O=C(N/N=C/c1ccc2c(c1)OCO2)c1ccc2c(c1)OCCO2 ?
DAX1 inh-1: 1.4; DAX1 inh-2: 1.0; hcDAF-12 act: 1.1; ssDAF-12 act: -1.0; hgDAF-12 ag: 13.0*

What do the screens show for `CNC(=O)c1cc2c(s1)CCCCCC2`?
DAX1 inh-1: 0.8; DAX1 inh-2: -0.2; hcDAF-12 act: -0.3; ssDAF-12 act: -1.0; hgDAF-12 ag: -1.5

Results for COc1cc(NC(=O)C2CCCN(S(=O)(=O)c3ccccc3)C2)cc(OC)c1 (stereo unspecified) ?
DAX1 inh-2: -1.1; hcDAF-12 act: -5.4; ssDAF-12 act: -1.6; hgDAF-12 ag: -4.2

Results for Cc1cc2oc(=O)cc(CN(C)Cc3ccccc3)c2cc1C ?
DAX1 inh-2: 1.3; hcDAF-12 act: 1.7; ssDAF-12 act: 0.2; hgDAF-12 ag: 4.8

What do the screens show for `CC(C)(N[C@@H](Cc1c[nH]c2ccccc12)C(=O)NCCCc1ccccc1)C(=O)NCc1ccccc1`?
hcDAF-12 act: 1.5; ssDAF-12 act: -1.8; hgDAF-12 ag: 0.7

How did N/C(=N\OC(=O)c1cc(Cl)ccc1Cl)c1ccncc1 do in these assays?
DAX1 inh-1: 0.4; DAX1 inh-2: -0.7; hcDAF-12 act: 0.5; ssDAF-12 act: -1.1; hgDAF-12 ag: 4.5

How did Cc1cccc(C)c1N1CCN(CCn2c(=S)[nH]c3ccccc3c2=O)CC1 do in these assays?
DAX1 inh-1: 4.2*; DAX1 inh-2: 0.4; hcDAF-12 act: -1.4; ssDAF-12 act: -1.4; hgDAF-12 ag: -1.4

What do the screens show for `S=C(SCc1c(Cl)cccc1Cl)N1CCSCC1`?
DAX1 inh-2: -0.2; hcDAF-12 act: 1.0; ssDAF-12 act: 0.0; hgDAF-12 ag: -3.0

Results for O=c1cc(N2CCN(c3ccnc4cc(Cl)ccc34)CC2)[nH]c(=O)n1C1CCCCC1 ?
hcDAF-12 act: -5.3; ssDAF-12 act: -2.6; hgDAF-12 ag: -4.8

How did S=C(c1ccccc1)N1CCSCC1 do in these assays?
DAX1 inh-1: -0.8; DAX1 inh-2: 0.1; hcDAF-12 act: 0.6; ssDAF-12 act: -1.0; hgDAF-12 ag: -0.8

How did COc1cc(N=Nc2ccc3ccccc3c2)ccc1O do in these assays?
DAX1 inh-1: 8.1*; DAX1 inh-2: 1.7; hcDAF-12 act: 5.5; ssDAF-12 act: 1.7*; hgDAF-12 ag: 8.8

Results for O=C(CNC(=O)c1ccccc1F)OCc1nc2ccccc2s1 ?
DAX1 inh-1: 0.7; DAX1 inh-2: 0.2; hcDAF-12 act: 3.8; ssDAF-12 act: -0.4; hgDAF-12 ag: 4.5

Results for CCOC(=O)N1CCC(NC(=O)c2ccc(Cl)cc2)CC1 ?
DAX1 inh-1: 1.2; DAX1 inh-2: 0.1; hcDAF-12 act: 2.1; ssDAF-12 act: -0.7; hgDAF-12 ag: 0.2

What do the screens show for `CNC(=O)c1cc2c(cn1)[nH]c1ccccc12`?
DAX1 inh-1: 0.6; DAX1 inh-2: 3.7*; hcDAF-12 act: 1.4; ssDAF-12 act: -0.1; hgDAF-12 ag: 6.2

Results for Clc1ccc(OCc2cnc(Cl)s2)cc1 ?
DAX1 inh-1: 0.7; DAX1 inh-2: 0.6; hcDAF-12 act: -1.1; ssDAF-12 act: -0.8; hgDAF-12 ag: 3.1

Results for CCCCCCc1ccc(-c2ncc(N)cn2)cc1 ?
DAX1 inh-1: 0.7; DAX1 inh-2: 2.4; hcDAF-12 act: 2.3; ssDAF-12 act: -0.6; hgDAF-12 ag: 11.3*

What do the screens show for `CCn1cc(C(=O)N2CCN(c3ccccc3OC)CC2)c2cc(OC)c(OC)cc2c1=O`?
DAX1 inh-1: 4.4*; DAX1 inh-2: -0.7; hcDAF-12 act: -1.0; ssDAF-12 act: -1.7; hgDAF-12 ag: 0.0

How did Cc1cccc(C(=O)N/N=C2/SCC(=O)N2Cc2ccccc2)c1 do in these assays?
DAX1 inh-1: -0.2; DAX1 inh-2: 0.6; hcDAF-12 act: -0.2; ssDAF-12 act: -1.2; hgDAF-12 ag: -2.2

What do the screens show for `Cc1ccc(-n2nc(C)c(=O)c(-c3ccccc3)c2NC(=O)c2cccs2)cc1`?
DAX1 inh-1: 5.5*; DAX1 inh-2: -0.2; hcDAF-12 act: -2.3; ssDAF-12 act: -0.9; hgDAF-12 ag: 0.3

Results for CN(C)C(=O)c1cccc(-c2cnc3c(NC=O)cc(-c4ccccc4Cl)cn23)c1 ?
DAX1 inh-2: 3.3; hcDAF-12 act: -1.8; ssDAF-12 act: -1.0; hgDAF-12 ag: 11.6*

What do the screens show for `O=C(CSc1ccc(-c2ccccc2)nn1)N1CCCCC1`?
DAX1 inh-1: 1.2; DAX1 inh-2: 1.5; hcDAF-12 act: 4.8; ssDAF-12 act: 1.0*; hgDAF-12 ag: 7.1

What do the screens show for `COc1cc(-c2cnc3c(NC=O)cc(-c4ccccc4Cl)cn23)cc(OC)c1OC`?
DAX1 inh-2: 4.2*; hcDAF-12 act: 0.8; ssDAF-12 act: -0.5; hgDAF-12 ag: -7.6

How did O=C(Oc1ccccc1/C=C\C(=O)c1cc2ccccc2o1)c1ccccc1 do in these assays?
DAX1 inh-1: -0.4; DAX1 inh-2: 1.0; hcDAF-12 act: 6.2*; ssDAF-12 act: -0.4; hgDAF-12 ag: 9.8

What do the screens show for `O=C(C1CCCN(S(=O)(=O)c2ccc(Br)s2)C1)N1CCN(Cc2ccccc2)CC1` (stereo unspecified)?
DAX1 inh-2: -2.5; hcDAF-12 act: -2.4; ssDAF-12 act: -1.9; hgDAF-12 ag: -1.9

How did CCOC(=O)[C@]12CCCCC/C=C\1N(CCc1ccc(Cl)cc1)C(=O)[C@H]2CC(=O)NCC12CC3CC(CC(C3)C1)C2 do in these assays?
DAX1 inh-2: 0.2; hcDAF-12 act: -2.3; ssDAF-12 act: -1.7; hgDAF-12 ag: -2.5

What do the screens show for `NC(=O)c1ccccc1NC(=O)/C=C/c1cccc(Cl)c1`?
DAX1 inh-1: 0.6; DAX1 inh-2: 0.8; hcDAF-12 act: 2.4; ssDAF-12 act: -1.1; hgDAF-12 ag: 7.6
